PrPC TRFRET: inhibitors of human cell surface prion protein PrPC, primary screen, cell-based, TR-FRET | Major prion protein (Homo sapiens), P04156 | TR-FRET read-out | inhibition, % at 13.8 µM | 370,000 compounds, 0.43% hits | AID 720596, 2013; in the data active = inhibition above about 24%; also: 0% = median of the test wells and 100% = reference compound wells
PrP 5UTR inh: inhibition of PrP 5' UTR reporter expression | inhibition, % (no concentration beside the values) | cell-based PrP 5' UTR mRNA reporter, plate reader | 340,000 compounds, 0.35% hits; in the data active = inhibition above about 52%; also: 0 = median of the neutral control wells
PfHsp40 yeast: rescue of yeast from PfHsp40 toxicity, primary screen, S. cerevisiae, ATP luminescence. AID 504582, 2011. growth rescue, % at 12.5 µM. 340,000 compounds, 0.68% hits. S. cerevisiae expressing PfHsp40, growth rescue; in the data active = growth rescue above about 28%, passing the limit was not always enough;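 also: yeast W303a lacking pdr1 and pdr3 grown in galactose medium; growth measured after three days at 30 °C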
BJeLR lethal: MLPCN primary cell-based screen for lethality selective to Ras in HRASV12 cells; BJeLR (HRASV12) viability, CellTiter-Glo ATP luminescence, 48 h; 300,000 compounds, 0.17% hits; inhibition, % (no concentration beside the values); in the data active = inhibition above about 50%
GDH-TPI counter-1: GDH-TPI coupling enzyme inhibitors, primary screen, artefact control for M. tuberculosis FBA inhibitor project, biochemical, absorbance, full deck. GDH-TPI coupled enzyme counterscreen, NADH absorbance. 360,000 compounds, 1.2% hits. AID 588335, 2011. inhibition, % at 4.8 µM; in the data active = inhibition above about 30%;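 also: 0% = DMSO wells and 100% = wells lacking the enzyme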
Mtb FBA inh: Mtb FBA enzyme inhibitors, primary screen, biochemical, fluorescence, strain H37Rv; AID 588726, 2011; 360,000 compounds, 2.3% hits; purified M. tuberculosis FBA, fluorescence read-out; inhibition, % at 1 µM;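 also: 0% = vehicle and 100% = reference inhibitor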
Target sequence (P9WQA3 whole entry, looked up): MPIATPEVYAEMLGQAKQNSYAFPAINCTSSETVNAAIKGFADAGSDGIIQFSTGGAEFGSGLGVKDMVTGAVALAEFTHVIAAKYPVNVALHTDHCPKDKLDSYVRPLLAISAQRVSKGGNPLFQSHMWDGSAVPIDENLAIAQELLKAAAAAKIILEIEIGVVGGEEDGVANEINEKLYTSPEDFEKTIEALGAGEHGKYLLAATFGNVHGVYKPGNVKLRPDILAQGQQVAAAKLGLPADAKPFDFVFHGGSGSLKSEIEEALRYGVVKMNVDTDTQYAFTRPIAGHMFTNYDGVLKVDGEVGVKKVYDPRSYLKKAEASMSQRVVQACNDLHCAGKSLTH
Mtb FBA inh conf: M. tuberculosis aldolase blockers, biochemical, fluorescence, strain H37Rv, confirmation | 5,600 compounds, 78% hits | purified M. tuberculosis FBA, fluorescence read-out | inhibition, % at 1 µM | AID 651616, 2012 | shares compounds with Mtb FBA inh;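 also: 0% = vehicle wells and 100% = reference inhibitor wells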
GDH-TPI counter-2: GDH-TPI coupling enzyme inhibitors, artefact control for M. tuberculosis FBA inhibitor project, biochemical, fluorescence, high throughput; shares compounds with Mtb FBA inh; GDH-TPI coupled enzyme counterscreen; inhibition, % at 1 µM; 5,600 compounds, 81% hits; in the data active = inhibition above about 10%
The depositor's hits bear a star; / = no result shown; + = active, no number. Compounds with a hit are over-represented: about 4.5% of the library has one in this group of screens. Rule as the data show it, unless noted: active = inhibition above about 27%; inactive = the rest.

SMILES	PrPC TRFRET	PrP 5UTR inh	PfHsp40 yeast	BJeLR lethal	GDH-TPI counter-1	Mtb FBA inh	Mtb FBA inh conf	GDH-TPI counter-2
O=c1c2cc3cc4c(cc3nc2ncn1CCc1ccccc1)OCO4	-11.6	/	/	/	/	/	/	/
C=CCN(CC=C)C(=S)NC(=O)/C=C/c1ccccc1	-4.7	-38.0	0.8	-10.4	3.8	1.8	/	/
Cc1[nH]n2c(=O)c3c(nc2c1-c1ccccc1)CCC3	-5.1	-18.0	1.8	-9.4	11.7	28.5*	131.2*	96.6*
COCCNC(=O)c1cc2c(-c3ccc(Cl)cc3)nn(C)c2s1	-7.0	-4.9	-0.5	1.1	5.3	79.0*	69.3*	53.8*
CCOc1ccc2nc(C)cc(C(=O)O)c2c1	6.0	-22.0	-0.5	-11.3	12.0	87.0*	73.9*	50.7*
Cc1ccc2c(COC(=O)CNS(=O)(=O)c3ccccc3)cc(=O)oc2c1	-6.1	-17.9	1.4	/	7.6	1.4	/	/
Cc1cc(OC(C)C(=O)NCCN2CCOCC2)c2c(C)cc(=O)oc2c1 (stereo not given)	-7.0	-0.4	0.2	-1.6	-2.7	32.6*	75.5*	63.6*
Cc1cccc(C=Nc2ccc3c4c(cccc24)CC3)c1O	4.3	-3.3	-1.8	-4.6	-0.7	36.5*	54.4*	54.5*
N#Cc1ccccc1N1CCN(S(=O)(=O)c2ccc3c(c2)CCC(=O)N3)CC1	0.4	/	/	/	/	/	/	/
COc1ccc(/C=C\c2cc(OC)c(OC)cc2CC[N+](C)(C)C)cc1OC	-3.2	-17.4	0.3	5.2	20.8	33.5*	0.3	-2.6
COC(=O)[C@@]12C[C@@H](CC(=O)NCCCN3CCCC3=O)C(=O)N(CCc3ccc(OC)c(OC)c3)C1=CCC(C)(C)C2	-5.0	/	/	/	/	/	/	/
Cc1c(C(=O)Nc2nccs2)sc2nc(-c3cccs3)cc(C(F)(F)F)c12	4.3	-7.2	-0.8	-5.6	14.1	9.9	/	/
CCNC(=O)c1c(O)c2ccccc2[nH]c1=O	-16.8	-52.8	0.8	-10.6	1.7	48.5*	180.5*	140.6*
CC(CCN1CCC(C(O)(c2ccccc2)c2ccccc2)CC1)Oc1ccc(OC(F)(F)F)cc1 (stereo not given)	-8.2	/	/	/	/	/	/	/
COCCCNC(=O)/C(C#N)=C/c1c(N2CCN(c3cccc(Cl)c3)CC2)nc2c(C)cccn2c1=O	-2.6	-34.6	0.4	5.0	5.3	54.4*	146.5*	120.3*
Cc1nc2ccc(N)cc2c(=O)n1Cc1ccc(Cl)cc1	6.0	-7.9	1.1	4.0	9.9	41.1*	40.4*	33.5*
CCOC(=O)N1C(=O)C[C@](Sc2ccc(OC)cc2)(C(=O)N(C)C)[C@H]1c1ccc(OC)cc1	-4.2	/	/	/	/	/	/	/
N#Cc1nc(-c2ccccc2Cl)oc1NCc1ccco1	6.3	-16.8	4.5	0.9	9.0	8.9	/	/
COc1cccc(N2CCN(CC(=O)NCc3ccc(Cl)cc3)CC2)c1	6.9	/	/	/	/	/	/	/
O=S(=O)([N-]c1nc2ccccc2nc1-n1cc[n+](Cc2ccccc2)c1)c1ccc(Br)cc1	9.8	/	/	23.2	11.1	27.0*	+	178.6*
CC(=O)c1cc(-c2ccc(-c3ccccc3)c(F)c2)c(=O)n2c1CCC2	-6.8	/	/	/	/	/	/	/
Cc1cccc(CN2C(=O)/C(=C\c3ccc(C(=O)NCCCN4CCN(C)CC4)cc3)Oc3ccccc32)c1	-13.7	-10.3	-0.7	0.5	5.2	81.0*	9.8	-3.0
COCCCNC(=O)C[C@@H]1C(=O)N2CCCC3=C2[C@@]1(C(=O)OC)CCCC3	1.4	/	/	/	/	/	/	/
COc1cc(-c2nc3ccccc3nc2-c2ccc(O)c(OC)c2)ccc1O	-23.9	-14.8	-0.1	2.5	9.4	-1.8	/	/
CCOC(=O)Cn1cc(CN2C(C(=O)OC)CN(Cc3ccc(Cl)cc3)CCS2(=O)=O)nn1 (stereo not given)	12.3	/	/	/	/	/	/	/

Screens as filed in PubChem.
